# Assay results as given in PubChem BioAssay AID485395 (ICCB-Longwood Screening Facility, Harvard Medical School, 2010).
# The whole screen tested about 120,000 compounds, of which about 55 (0.05%) were called active. Only a selection was taken, and actives are over-represented in it overall. A number with no mark means an inactive call. Cut-off read from the data, not from the text of the source: active = inhibition above about 25% (passing the limit was not always enough); inactive = the rest.
# System: replicative DNA helicase (DnaC/DnaB), Staphylococcus aureus
# Test: inhibitors of S. aureus replicative helicase, primary screen, biochemical, fluorescence unwinding readout (AID 485395);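 note: 0% = mean of negative control wells and 100% = mean of positive control wells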
# Details: purified S. aureus helicase, fluorescence unwinding assay; active compounds read high; concentration not given here
row,SMILES,inhibition
1,CN1C/C(=C/c2ccc3c(c2)OCCO3)C(=O)/C(=C/c2ccc3c(c2)OCCO3)C1,8%
2,c1ccc(-n2nnnc2N2CCCC2c2nc3ccccc3s2)cc1 (stereo not given),-12%
3,Cc1ccc(-c2nc(C#N)c(NCc3ccc4c(c3)OCO4)o2)cc1,5%
4,COCC(C)n1c(C)cc(C2=NNC(=Nc3ccc(F)cc3F)SC2)c1C (stereo not given),16%
5,CCOc1ccc2nc(NC(=O)c3ccccc3OC)sc2c1,-8%
6,COCc1cc(C)nc(SCC(=O)NC2C3CC4CC(C3)CC2C4)c1C#N (stereo not given),1%
7,O=C1NC(c2ccccn2)Nc2sc3c(c21)CCCC3 (stereo not given),9%
8,CCCSc1nnc(Nc2ccccc2OC)s1,-21%
9,Cc1ccc(-n2nc(C)c(C(=O)N(Cc3ccccc3)C(C)C)c2-n2cccc2)cc1,22%
10,O=C1CCC(C(=O)NN2C(=O)c3cccc4cccc(c34)C2=O)=NN1,10%
11,CCCCSc1nc2ccccc2[nH]1,-5%
12,CCOC(=O)N1CCC(NC(=O)Cn2ncc3c(=O)oc4ccc(C)cc4c32)CC1,14%
13,Cc1ccccc1NC(=O)CSc1nc2ccc(N)cc2s1,-1%
14,CCN(Cc1ccc(Cl)s1)Cn1c(CO)nc2ccccc21,-6%
15,NC(=O)C1CCN(C(=O)COc2ccc(Cl)cc2Cl)CC1,0%
16,Cc1nn(CC(=O)NCCc2ccccc2)c(=O)c2cc3occc3n12,8%
17,CC(C)C(NC(=O)c1ccco1)C(=O)N1CCC(Cc2ccccc2)CC1 (stereo not given),-7%
18,Cc1ccc(CN(C)C(=O)c2n[nH]c3ccccc23)o1,-4%
19,NC(=O)CCc1nc(-c2ccccc2)no1,-4%
20,Cc1[nH]n(-c2ccccc2)c(=O)c1CCC#N,-6%
21,CN(C)c1ccc(NC(=O)CSc2nnc(C3CC3)n2N)cc1,-15%
22,CCC(Sc1nnc(-c2cc3occc3n2C)n1-c1ccccc1C)C(=O)Nc1ccc(C)cc1 (stereo not given),10%
23,Cc1c(/C=C(\C#N)C(=O)O)cc(C#N)n1C,-11%
24,CC(=O)Nc1ncc(Cc2ccc(C)cc2)s1,7%
25,CCc1cccc2c(C3=Nn4cnnc4SC3c3ccccc3)c[nH]c12 (stereo not given),16%
26,Cc1ccc(C)c(OC(=O)NC(C)(C(F)(F)F)C(F)(F)F)c1C,1%
27,COC(CNC(=O)C1CCC(CNS(=O)(=O)c2ccc(C)cc2)CC1)OC (stereo not given),9%

row,SMILES,inhibition
1,CC1CCCCN1S(=O)(=O)c1ccc(I)cc1 (stereo not given),17%
2,CCN(CC)C(=O)c1ccc(CS(=O)c2cccc(Cl)c2)o1 (stereo not given),24%
3,CCCNc1cc(C)nc2nc(-c3ccc(OC)cc3)nn12,12%
4,N#Cc1cccc(OCC(=O)NCC(F)(F)F)c1,12%
5,CCOC(=O)c1c(Cc2cccc(C)c2)c[nH]c1-c1ccccc1,9%
6,CCn1c(CNC(=O)c2ccncc2)cc2ccccc21,7%
7,Nc1c(NCC(c2ccco2)N2CCCCC2)c(=O)[nH]c(=O)n1Cc1ccccc1 (stereo not given),9%
8,NC(=O)Cn1c(=O)n(Cc2ccco2)c(=O)c2ccccc21,16%
9,CCOC(=O)c1c2c(n(-c3ccccc3)c1N)OC(=N)C(C#N)C2c1ccc(Br)cc1 (stereo not given),-19%
10,COc1ccc(C(=O)CSC2=C(C#N)C(C)(C)C(C#N)=C(N)N2)cc1,-9%
11,Cc1sc2nc(CN3CCCC3)nc(NC(C)C)c2c1C,-5%
12,CCc1n[nH]c(=S)n1/N=C1\C(=O)N(CC(C)C)c2ccccc21,1%
13,N#CNc1nc2ccccc2nc1Cl,2%
14,CC(=O)Nc1nonc1Nc1csc(CC#N)n1,-1%
15,COc1ccc(N2CCN(c3nc(N)c4c(N)nc5c(c4c3C#N)CC(=O)N5C)CC2)cc1,9%
16,CC(C)NC(=O)CCc1c[nH]c2ccccc12,13%
17,Cc1nc(-c2ccccc2)sc1C(=O)NCC1CCCO1 (stereo not given),-20%
18,O=C(COC(=O)C12CC3CC(CC(Br)(C3)C1)C2)NC1CC1,8%
19,Cc1cc(C(=O)N2CCC(C)CC2)c(C)n1-c1ccc(F)cc1,23%
20,COc1ccc(C(=O)n2c(SC)nc3ccccc32)cc1OC,-17%
21,CCOCc1c[nH]c(=O)[nH]c1=O,4%
22,COc1ccc(Br)cc1CN(C)C(C)C(=O)N1CC(C)OC(C)C1 (stereo not given),-12%
23,CC(C)(C)NC(=O)C(C)(C)Oc1ccc(Cl)cc1,-13%
24,CCOc1ccc(CCNC(=O)Nc2ccc(C)c(C)c2)cc1OCC,-3%
25,Nc1nc(N)nc(SCC(=O)N2N=C(c3ccc4ccccc4c3)CC2c2ccccc2)n1 (stereo not given),-3%
26,O=C(Cc1c(F)cccc1Cl)OCc1ncc(-c2ccccc2)o1,-4%
27,Cc1ccc(C)c(C(C)NC(=O)Cc2c(C)noc2C)c1 (stereo not given),-13%

row,SMILES,inhibition
1,O=S1(=O)CC=C(S(=O)(=O)c2ccccc2)C1,2%
2,O=S1(=O)CCC(N=Cc2cn(-c3ccccc3)nc2-c2ccccc2)C1 (stereo not given),10%
3,COc1ccc(-c2cc3c(n2Cc2ccc(F)cc2)CC(C)(C)CC3=O)cc1,-11%
4,O=C(N/N=C/c1c(-c2ccccc2)nc2sccn12)c1ccc2ccccc2n1,15%
5,c1ccc(CCNCc2cn[nH]c2-c2cccs2)cc1,-16%
6,Cc1c(/C=N/NC(N)=S)c2ccccc2n1C,-2%
7,Cn1cc(SC(=N)N)c2ccccc21,-12%
8,CCSc1nsc(SCC)c1C(=O)O,-3%
9,NC(=O)C1CCN(C(=O)CSCc2ccc(Br)cc2)CC1,5%
10,CC(Sc1nncn1C)C(=O)NCCC1=CCCCC1 (stereo not given),9%
11,Cc1cc(CNCc2nnc3ccccn23)c(C)n1-c1ccnn1C(C)C,7%
12,Cc1cc(C)cc(NC(=O)N2CCC3(CC2)OCCO3)c1,24%
13,N#Cc1ccc(NC(=O)/C=C/c2ccccc2)cc1,4%
14,COCCN(Cc1nc2ccccc2c(=O)[nH]1)C(=O)C1=NN(c2cccc(C)c2)C(=O)CC1,4%
15,CCS(=O)(=O)N1CCC(C(=O)OCC(=O)c2cc(C)n(C(C)C)c2C)CC1,-5%
16,Cc1cc(NC(=O)COC(=O)C2=COCCO2)n(-c2ccccc2)n1,4%
17,CN(C)CCCNc1c(N)c(=O)oc2ccccc12,27%
18,CC1CCC(C(=O)NC(C(=O)N2CCN(Cc3ccccc3)CC2)C(C)C)CC1 (stereo not given),0%
19,COC(=O)c1sc(NC(=O)Cn2cnc3sccc3c2=O)c(C(=O)OC)c1C,-7%
20,CCC(=O)Nc1ccc(-c2cn3cccnc3n2)cc1,5%
21,CC(=O)Nc1ccc(NC2SC(=O)NC2=O)cc1 (stereo not given),7%
22,COC(=O)c1c(Cn2cc(Br)ccc2=O)nc2ccccc2c1C,0%
23,Cc1nc2ncnn2c(C)c1CCC(=O)N(Cc1cccnc1)c1ccc2c(c1)OCO2,-82%
24,NC(=O)COC(=O)/C=C/c1ccc(S(=O)(=O)N2CCOCC2)cc1,-10%
25,CC1Nc2ccc(C(=O)N3CCC4(CC3)OCCO4)cc2NC1=O (stereo not given),34%
26,CCc1ccc(C(=O)C(C)Sc2nnc(-c3ccccc3)o2)cc1 (stereo not given),-5%
27,CCN(CC)c1nc(-c2ccccc2O)nc2ccccc12,-3%

row,SMILES,inhibition
1,CCOC(=O)c1cnc2c(C)c(C)ccc2c1NCCCN(C)C,65% (active)
2,CCn1nc(C(=O)OCCCCN2C(=O)c3ccccc3C2=O)c2ccccc2c1=O,-20%
3,Cc1nc(SCC(=O)N2CCCC2)c2c(=O)n(C)c(=O)n(C)c2n1,0%
4,CCN(C(=O)Cc1noc2ccccc12)c1cc(OC)ccc1OC,9%
5,CCNC(=O)C1CCN(c2ncnc3c2nc2n3CCCCC2)CC1,-22%
6,NNC(=O)CNC(=O)c1cccc2ccccc12,17%
7,CCOc1nc(NC(=O)NC(=O)c2cccs2)nc(-c2ccccc2)n1,11%
8,Cc1cnc(C(=O)Nc2ccc(S(=O)(=O)NC(C)C)cc2)cn1,-1%
9,Cn1nc(NCc2ccc(Cl)cc2)c(=O)n(C)c1=O,-8%
10,CC(C)N(C(=O)CSc1nnc2sc3ccccc3n12)C(C)C,7%
11,NCC1CCN(Cc2ccccc2Cl)CC1,-10%
12,Cc1ccc(C(=O)COC(=O)c2cc3cc(Br)ccc3oc2=O)cc1,-19%
13,CC(C)Cn1c(SCC(=O)Nc2ccccc2)nc2ccccc21,14%
14,COc1ccc(NC(=O)CCCn2nnc3ccccc3c2=O)cc1,-14%
15,COC(=O)c1ccc2c(c1)C(=O)/C(=C\c1ccccc1O)O2,4%
16,CCCc1nnc(SCC(=O)N2CCCC2)n1CCOC,3%
17,Cc1[nH]c2ccccc2c1SCCNC(=O)C(C)C,-17%
18,O=C(COC(=O)c1ccc(N2CCCC2=O)cc1)c1ccc(OC(F)F)cc1,-5%
19,N#Cc1ccc(OCC(=O)N2CCN(c3ccc(O)cc3)CC2)cc1,12%
20,Cc1cc(C)c2nc(-c3ccco3)cc(C(=O)O)c2c1,5%
21,NC(=O)CN1CCN(Cc2cccc3ccccc23)CC1,3%
22,CC1=Nc2nc(N3CC(C)OC(C)C3)c(C#N)c3c4c(nc(c23)N1)N(c1ccccc1)C(=O)C4 (stereo not given),54% (active)
23,N#Cc1c(N)nc2c(c1N)CC(=O)N2c1ccccc1,-11%
24,Nc1nnnn1/N=C/c1cccc(Br)c1,4%
